AMA1 RON2 block = qHTS for Inhibitors of AMA1-RON; Towards Development of Antimalarial Drug Lead: Primary Screen; Plasmodium falciparum AMA1 (3D7) - RON2 peptide interaction; AlphaScreen AMA1-biotinylated RON2 peptide binding; Potency, µM (titrated, usually from 58.2 µM), without a hit: at the top dose activity change, negative = inhibition, usual class: inhibitors; actives 0.2% (n = 360,000); AID 720542, 2013;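 further: 0% = vehicle wells and -100% = peptide control; nearly all actives have a fitted effect of over 45% in size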
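AMA1 (3D7) with his tag at 25 nM final met compounds first, then biotinylated RON2 peptide at 25 nM; detection used donor plus acceptor beads, 10 µg/mL apiece, read by AlphaScreen after 30 min at room temperature.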
Pf growth 96h = Primary qHTS for delayed death inhibitors of the malarial parasite plastid, 96 hour incubation; P. falciparum luciferase reporter growth, 96 h; AID 504834, 2011; actives 6.9% (n = 320,000); Potency, µM (series often up to 28.7 µM), inactives show at the highest dose activity change, negative = inhibition, hits mostly inhibitors
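P. falciparum expressing integrated firefly luciferase grown in erythrocytes (2% hematocrit, 0.05% parasitemia final) with compounds for 96 hours at 37 C, 5% CO2. Growth inhibition read as loss of luminescence after adding luciferase detection reagent.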
VACV Venus inh = qHTS for Stage-Specific Inhibitors of Vaccinia Orthopoxvirus: Venus Reporter Primary qHTS; Vaccinia virus Venus reporter expression, fluorescence; Potency, µM (titrated, usually from 36.5 µM), for inactives: top-dose activity change, negative = inhibition, actives largely listed as inhibitors; actives 0.46% (n = 330,000); AID 720580, 2013; calls by dose curve; tested in A549 cells; further: nearly all actives have a fitted effect of over 30% in size
Vaccinia mCherry = qHTS for Stage-Specific Inhibitors of Vaccinia Orthopoxvirus: mCherry Reporter Primary qHTS | Vaccinia virus mCherry reporter infection, fluorescence | Potency, µM (doses to about 36.5 µM), inactives show at the top dose activity change, negative = inhibition, usual class: inhibitors | actives 0.63% (n = 310,000); calls by dose curve; tested in A549 cells; further: nearly all actives have a fitted effect of over 35% in size
Pf growth 48h = Primary qHTS for delayed death inhibitors of the malarial parasite plastid, 48 hour incubation; P. falciparum luciferase growth in erythrocytes, 48 h; Potency, µM (top dose mostly 28.7 µM), without a hit: top-dose activity change, negative = inhibition, hits mostly inhibitors; actives 5.9% (n = 310,000); AID 504832, 2011
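Read-out is firefly luciferase luminescence from an integrated reporter in P. falciparum, so falling signal marks reduced parasite growth. Infected erythrocytes were at 2% hematocrit and 0.1% parasitemia (final) in Albumax-supplemented RPMI 1640.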
* hit, by the source's call; i = inactive; ? = inconclusive; / = no result given; ! = not confirmed by another sample; [ ] = another dose, or the depositor's remark. A selection: hits, their analogues and other compounds. The true share with any hit is near 8.7%. Unless noted, the call rests on the fitted dose curve; in most records, active means well fitted curve in the direction sought with a large enough effect; inconclusive means small, poorly fitted or top-dose-only effect, or another doubt; inactive means no such curve, though single readings can be large; an effect the other way counts as inactive or inconclusive. Unless noted, on the % scale 0 is the no-effect control and ±100 the full control effect; potency means the concentration at half of the fitted maximal effect.

SMILES | AMA1 RON2 block | Pf growth 96h | VACV Venus inh | Vaccinia mCherry | Pf growth 48h
CCCCCCCNC(=O)C1(CC2CC(c3cccc(Br)c3)=NO2)CCN(C(=O)Cc2ccc(F)cc2)CC1 (stereo not given) | 0% | 10µM* | -30% | -1% | 7.4µM*
CCOC(=O)Cn1c(S(=O)(=O)Cc2ccccc2)nc2ccccc21 | 0% | ? | -16% | i | -11%
O=C(c1cc2cc(Cl)cc(Cl)c2oc1=O)N1CCOCC1 | 18% | 8.3µM* | -7% | -14% | 15%
CCOC(=O)c1ccc(NC(=O)CCc2c(C)n(CC)c3cc(-c4ccccc4OC)nn3c2=O)cc1 | / | / | 0% | -3% | /
COc1ccc(-n2c(-c3ccc(C)cc3)cc3c2CC(C)(C)CC3=O)cc1Cl | / | / | -17% | -9% | /
O=c1c2ccccc2nc(/C=C/c2cccc(Br)c2)n1CCCO | 6% | 13µM* | -23% | i | ?
COc1ccc(OC)c(S(=O)(=O)N(C)CC(=O)Nc2cc(Cl)ccc2OC)c1 | -1% | 7.4µM* | -21% | / | 9.3µM*
O=C(CNS(=O)(=O)c1cccs1)NCCc1ccc(Cl)cc1 | -7% | 13µM* | 0% | -2% | 6%
Cn1c(=O)c2c(nc(N3CCC(C(N)=O)CC3)n2CCSc2nc3ccccc3s2)n(C)c1=O | 1% | 3% | / | / | 2.9µM*
CCN(c1ccccc1)S(=O)(=O)c1cccc(C(=O)N2CCN(S(=O)(=O)c3ccccc3)CC2)c1 | 9% | 8.3µM* | ? | ? | ?
CCCCCCCCCCCCCCCC[n+]1cccc(C(=O)N(CC)CC)c1 | 0% | 2.6µM* | -18% | -24% | 5.2µM*
Cc1ccc(C(=O)Nc2cccc(-c3nc(CNC(=O)C4(C)CC4)c(C)o3)c2)s1 | / | / | -15% | -13% | /
CCc1ccc(C(=O)c2cn(CC(=O)Nc3ccc4c(c3)OCCO4)c3ccc(CC)cc3c2=O)cc1 | / | / | -4% | -4% | /
O=c1c2ccccc2nc(/C=C/c2ccc([N+](=O)[O-])o2)n1CCCO | 2% | 2.6µM* | ? | ? | ?
CCCCCCCCCC[n+]1ccc(/C=C/c2c(C)[nH]c3ccccc23)c2ccccc21 | / | / | i | i | /
C#CCOCCOCCOCCNc1nc(N2CCN(C(=O)CCCCCCCCCCNC(=O)[C@@H](CCSC)n3cc(CCO)nn3)CC2)nc(N2CCN(C(=O)CCCCCCCCCCNC(=O)[C@@H]([C@H](C)O)n3cc(C)nn3)CC2)n1 | -1% | 0.17µM* | ? | -1% | 0.15µM*
Cc1ccc(NC(=O)c2cc3ccccc3o2)cc1S(=O)(=O)N(C)C | -10% | / | -6% | -2% | 188%
Cc1ccc(OCCNC(=O)CNC(=O)Cc2cccc3ccccc23)cc1 | / | / | -10% | -6% | /
OC1(c2cccnc2)CCN(Cc2ccc3c(c2)CN(Cc2cccc(C(F)(F)F)c2)CCO3)CC1 | / | / | -24% | -27% | /
CC1(C)OC(=O)C2(Cc3ccccc3N3CCC(c4ccccc4)CC32)C(=O)O1 (stereo not given) | / | / | -7% | 14% | /
CCC(=O)N1CCc2cc(S(=O)(=O)NCCC(=O)NCc3ccc(OC)cc3)ccc21 | / | / | -13% | -10% | /
CC(C)(C)c1ccc(-n2ncc3c2CCCC3NC(=O)CN2CCCC2=O)cc1 (stereo not given) | 16% | 13µM* | -25% | -24% | 18%
O=C(NCc1ccccc1Cl)c1ccc(-n2cnc3cccnc32)cc1 | / | / | 6% | -9% | /
COc1cccc(CNCCO)c1OCc1ccc(Cl)cc1 | 2% | ? | / | / | -23%
Cc1ccc(-c2[nH]c(-c3ccc(C(=O)O)cc3)nc2-c2ccccc2)cc1 | 2% | 10µM* | -4% | i | -32%

Compound activity (PubChem)
